Several values for one entry are separate records, joined by “and”; a condition that tells them apart may be missing. Identical values can stand only once. About 79,000 compounds went through this panel and 15% of them were active in at least one assay; those are over-represented in the sample as a whole. The source holds several records for some structures; these can differ, active in one and inactive in another. Activity calls are given as the source filed them. Cut-off read from the data, not from the text of the source: active = growth inhibition above about 70%; inactive = the rest.
Tests used:
[1] = NCI Yeast Anticancer Drug Screen. Data for the rad52 strain (AID 147);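 note: 0% = growth of vehicle-treated control cultures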; conditions: S. cerevisiae rad52 mutant growth inhibition, stronger effect = higher value
Procedure, shortened: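 Yeast strain carrying a DNA damage repair alteration was exposed to test compounds. Growth inhibition was measured relative to vehicle-treated controls.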

[2] = NCI Yeast Anticancer Drug Screen. Data for the wt1 strain (AID 149);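 note: 0% = growth of vehicle-treated wt1 cultures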; conditions: S. cerevisiae wt1 strain (SPY 50644) growth inhibition, stronger effect = higher value
Procedure, shortened: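 Compounds are added to wt1 yeast cultures. Growth is then measured. Inhibition is expressed relative to vehicle-treated controls.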

[3] = NCI Yeast Anticancer Drug Screen. Data for the rad50EPP+ strain (AID 151);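 note: 0% = growth of vehicle-treated control cultures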; conditions: S. cerevisiae rad50 mutant strain, stronger effect = higher value
Procedure, shortened: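 Yeast strain carrying rad50 alteration (rad50EPP+) exposed to compounds; growth inhibition measured relative to vehicle-treated controls.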

[4] = NCI Yeast Anticancer Drug Screen. Data for the mgt1 strain (AID 153); conditions: S. cerevisiae mgt1 mutant growth inhibition, stronger effect = higher value
Procedure, shortened: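 Yeast mgt1 strain (DNA repair/cell-cycle alteration panel) exposed to compounds; growth inhibition measured relative to vehicle-treated controls.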

[5] = NCI Yeast Anticancer Drug Screen. Data for the rad50 strain (AID 155);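 note: 0% = growth of vehicle-only cultures of the same strain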; conditions: S. cerevisiae rad50 strain growth inhibition, stronger effect = higher value
Procedure, shortened: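 Inhibition values express reduced yeast growth in compound-treated cultures relative to vehicle-treated controls.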

[6] = NCI Yeast Anticancer Drug Screen. Data for the mec2-1 strain (AID 157); conditions: S. cerevisiae mec2-1 strain, stronger effect = higher value
Procedure, shortened: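 mec2-1 yeast strain, carrying an alteration in DNA damage repair or cell cycle control, was exposed to compounds; growth inhibition was measured relative to vehicle-treated controls.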

[7] = NCI Yeast Anticancer Drug Screen. Data for the rad14 strain (AID 159);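 note: 0% = growth of vehicle-treated control cultures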; conditions: S. cerevisiae rad14 strain growth inhibition, stronger effect = higher value
Procedure, shortened: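 A mutant yeast strain defective in DNA damage repair is treated with compound; inhibition of its growth is scored against untreated, vehicle-exposed cultures.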

[8] = NCI Yeast Anticancer Drug Screen. Data for the sgs1 mgt1 strain (AID 161);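 note: 0% = growth of cultures given vehicle only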; conditions: S. cerevisiae sgs1 mgt1 strain, stronger effect = higher value
Procedure, shortened: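 This yeast growth screen uses a strain with defined DNA-repair lesions; compound-treated growth is compared with vehicle-treated growth.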

[9] = NCI Yeast Anticancer Drug Screen. Data for the CLN2oe strain (AID 163);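 note: 0% = growth of vehicle-only control cultures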; conditions: S. cerevisiae CLN2oe strain, stronger effect = higher value
Procedure, shortened: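 Yeast cells carrying a defined cell-cycle control alteration were exposed to test compounds. Growth inhibition was scored against vehicle-treated control cultures.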

[10] = NCI Yeast Anticancer Drug Screen. Data for the cln2 rad14 strain (AID 165);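 note: 0% = growth equal to vehicle treated cultures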; conditions: S. cerevisiae cln2 rad14 strain, stronger effect = higher value
Procedure, shortened: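 Yeast carrying cln2 and rad14 alterations (cell cycle control and DNA damage repair) were exposed to compounds. Growth inhibition was measured against vehicle-treated controls.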

[11] = NCI Yeast Anticancer Drug Screen. Data for the bub3 strain (AID 167); conditions: S. cerevisiae bub3 mutant strain, stronger effect = higher value
Procedure, shortened: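 Steps: expose the mutant yeast strain to compound; grow alongside vehicle-treated cultures; measure growth; express inhibition against the vehicle cultures.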

[12] = NCI Yeast Anticancer Drug Screen. Data for the wt2 strain (AID 169);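 note: 0% = growth of vehicle-treated yeast cultures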; conditions: S. cerevisiae wt2 strain growth inhibition, stronger effect = higher value
Procedure, shortened: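 Yeast cells were exposed to test compounds, and growth inhibition was measured relative to vehicle-treated controls.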

[13] = NCI Yeast Anticancer Drug Screen. Data for the sgs1 strain (AID 173);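 note: 0% = growth of vehicle-only control cultures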; conditions: S. cerevisiae sgs1 mutant, stronger effect = higher value
Procedure, shortened: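 Yeast mutant strains carrying defined defects in DNA damage repair or cell cycle control were exposed to test compounds. Growth inhibition was scored against vehicle-treated controls.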

[14] = NCI Yeast Anticancer Drug Screen. Data for the mlh1 rad18 strain (AID 175); conditions: S. cerevisiae mlh1 rad18 strain growth inhibition, stronger effect = higher value
Procedure, shortened: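 Growth inhibition of the yeast strain was measured after compound exposure and expressed relative to vehicle-treated controls. The strain carries defined defects in DNA damage repair.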

[15] = NCI Yeast Anticancer Drug Screen. Data for the rad18 strain (AID 177); conditions: S. cerevisiae rad18 mutant growth inhibition, stronger effect = higher value
Procedure, shortened: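 Yeast carrying a defined DNA damage repair alteration were exposed to compounds. Growth inhibition was expressed relative to vehicle-treated controls.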

[16] = NCI Yeast Anticancer Drug Screen. Data for the mlh1 strain (AID 171);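 note: 0% = growth of vehicle-treated control cultures of the same strain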; conditions: S. cerevisiae mlh1 strain growth inhibition, stronger effect = higher value
Procedure, shortened: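 Yeast carrying a defined genetic alteration in DNA damage repair or cell cycle control were exposed to test compounds. Growth inhibition was measured relative to vehicle-treated controls.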

[17] = at 5.0 µM (retest, dose inferred, filed as 0.5)
[18] = at 50.0 µM (retest, dose inferred, filed as 5.0)

Measured: growth inhibition

O=C(O)C1C2c3ccccc3C(c3ccccc32)C1C(=O)O (stereo unspecified)
inactive: [1]; at 1.2 µM -1% | [1]; at 3.7 µM -1% | [1]; at 11.0 µM 2% | [1]; at 33.0 µM 0% | [1]; at 100.0 µM 11% | [2]; at 1.2 µM -3% | [2]; at 3.7 µM -3% | [2]; at 11.0 µM -2% | [2]; at 33.0 µM -1% | [2]; at 100.0 µM -2% | [3]; at 1.2 µM -4% | [3]; at 3.7 µM -3% | [3]; at 11.0 µM 2% | [3]; at 33.0 µM -3% | [3]; at 100.0 µM -4% | [4]; at 1.2 µM -3% | [4]; at 3.7 µM -2% | [4]; at 11.0 µM -2% | [4]; at 33.0 µM -2% | [4]; at 100.0 µM 0% | [5]; at 1.2 µM 0% | [5]; at 3.7 µM 4% | [5]; [17] 7% | [5]; at 11.0 µM 4% | [5]; at 33.0 µM 3% | [5]; [18] 47% | [5]; at 50.0 µM 52.6% and -32.8% | [5]; at 100.0 µM 12% | [6]; at 1.2 µM -2% | [6]; at 3.7 µM -5% | [6]; [17] -7% | [6]; at 11.0 µM -3% | [6]; at 33.0 µM -2% | [6]; [18] -1% | [6]; at 100.0 µM -1% | [7]; at 1.2 µM -2% | [7]; at 3.7 µM 1% | [7]; at 11.0 µM 0% | [7]; at 33.0 µM -2% | [7]; at 100.0 µM 2% | [8]; [17] -5% | [8]; [18] 16% | [8]; at 50.0 µM 52.7% and -33% | [9]; at 1.2 µM -4% | [9]; at 3.7 µM 2% | [9]; at 11.0 µM -4% | [9]; at 33.0 µM -3% | [9]; at 100.0 µM 1% | [10]; [17] 3% | [10]; [18] 10% | [10]; at 50.0 µM 25% and 11.1% | [11]; at 1.2 µM -4% | [11]; at 3.7 µM -3% | [11]; [17] 2% | [11]; at 11.0 µM -5% | [11]; at 33.0 µM -2% | [11]; [18] 17% | [11]; at 100.0 µM -2% | [12]; at 1.2 µM 0% | [12]; at 3.7 µM -10% | [12]; at 11.0 µM 5% | [12]; at 33.0 µM -1% | [12]; at 100.0 µM -16% | [13]; at 1.2 µM -12% | [13]; at 3.7 µM -22% | [13]; at 11.0 µM -3% | [13]; at 33.0 µM 5% | [13]; at 100.0 µM 12% | [14]; [17] 3% | [14]; [18] 69% | [14]; at 50.0 µM 37.1% and -42.5% | [15]; at 1.2 µM -4% | [15]; at 3.7 µM -2% | [15]; at 11.0 µM -1% | [15]; at 33.0 µM -2% | [15]; at 100.0 µM 6%
71.2% (active) and -29.5% (inactive): [11]; at 50.0 µM
86.6% (active) and -20.4% (inactive): [6]; at 50.0 µM

CC[C@@]1(O)C[C@H](OC2CC(N(C)C)C(O)C(C)O2)c2c(O)c3c(c(O)c2[C@H]1OC1CC(N(C)C)C(O)C(C)O1)C(=O)c1cccc(O)c1C3=O (stereo partly specified)
active: [1]; at 100.0 µM 92% | [4]; at 100.0 µM 87% | [5]; at 50.0 µM 83.1% | [5]; at 100.0 µM 90% | [6]; at 50.0 µM 85% | [7]; at 100.0 µM 83% | [8]; [18] 89% | [8]; at 50.0 µM 88.2% | [9]; at 100.0 µM 75% | [10]; [18] 71% | [10]; at 50.0 µM 75.8% | [11]; [18] 77% | [11]; at 50.0 µM 83.4% | [11]; at 100.0 µM 84% | [12]; at 100.0 µM 94% | [16]; at 100.0 µM 88% | [13]; at 100.0 µM 89% | [14]; at 50.0 µM 85% | [15]; at 100.0 µM 88%
inactive: [1]; at 1.2 µM 36% | [1]; at 3.7 µM 38% | [1]; at 11.0 µM 35% | [1]; at 33.0 µM 46% | [2]; at 1.2 µM -8% | [2]; at 3.7 µM 4% | [2]; at 11.0 µM 7% | [2]; at 33.0 µM 12% | [2]; at 100.0 µM 42% | [3]; at 1.2 µM 20% | [3]; at 3.7 µM 26% | [3]; at 11.0 µM 25% | [3]; at 33.0 µM 21% | [3]; at 100.0 µM 34% | [4]; at 1.2 µM 16% | [4]; at 3.7 µM 20% | [4]; at 11.0 µM 13% | [4]; at 33.0 µM 18% | [5]; at 1.2 µM 15% | [5]; at 3.7 µM 14% | [5]; [17] 16% | [5]; at 11.0 µM 11% | [5]; at 33.0 µM 27% | [5]; [18] 65% | [6]; at 1.2 µM 10% | [6]; at 3.7 µM -1% | [6]; [17] 10% | [6]; at 11.0 µM 3% | [6]; at 33.0 µM -4% | [6]; [18] 23% | [6]; at 100.0 µM 62% | [7]; at 1.2 µM 15% | [7]; at 3.7 µM 15% | [7]; at 11.0 µM 17% | [7]; at 33.0 µM 16% | [8]; [17] 5% | [9]; at 1.2 µM 3% | [9]; at 3.7 µM 6% | [9]; at 11.0 µM 1% | [9]; at 33.0 µM 10% | [10]; [17] 8% | [11]; at 1.2 µM 8% | [11]; at 3.7 µM 12% | [11]; [17] -9% | [11]; at 11.0 µM 6% | [11]; at 33.0 µM 10% | [12]; at 1.2 µM -21% | [12]; at 3.7 µM -24% | [12]; at 11.0 µM -44% | [12]; at 33.0 µM -4% | [16]; at 1.2 µM 20% | [16]; at 3.7 µM 20% | [16]; at 11.0 µM 16% | [16]; at 33.0 µM 10% | [13]; at 1.2 µM 14% | [13]; at 3.7 µM 9% | [13]; at 11.0 µM 11% | [13]; at 33.0 µM 18% | [14]; [17] 13% | [14]; [18] 63% | [15]; at 1.2 µM 6% | [15]; at 3.7 µM 12% | [15]; at 11.0 µM 5% | [15]; at 33.0 µM 30%

— PubChem BioAssay (NCI)
